Experimental findings from PubChem BioAssay (Tox21) are described below.

The nature of experiment [1]: qHTS assay to identify small molecule antagonists of the estrogen related receptor (ERR) signaling pathway from Tox21 library - cell viability counter screen (AID 1224834). Further: on the % scale 0 is the no-effect control and ±100 the full control effect; nearly all actives have a fitted effect of over 30% in size. Put shortly:
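Compounds in DMSO were pinned onto ERR cells that had been incubated for 6 h, and the plates were held at 37 C for 17.5 h. CellTiter-Fluor reagent was then added and fluorescence was measured after 30 min.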
A general note: Quantitative high-throughput screening tests each substance at several concentrations.

Experiment [2] can be described thus: qHTS assay to identify small molecule agonists of the constitutive androstane receptor (CAR) signaling pathway - cell viability counter screen (AID 1224836). Further: on the % scale 0 is the no-effect control and ±100 the full control effect; nearly all actives have a fitted effect of over 45% in size. Put shortly: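 HepG2 cells stably carrying hCAR and a CYP2B6-2.2kb reporter were plated 4 h, then given compounds at 15 concentrations plus PK11195 (final 0.75 uM). After 23 h at 37 C, viability was read by CellTiter-Fluor fluorescence.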

Experiment [3] can be described thus: qHTS assay to identify small molecule antagonists of the constitutive androstane receptor (CAR) signaling pathway - cell viability counter screen (AID 1224837). Further: on the % scale 0 is the no-effect control and ±100 the full control effect; nearly all actives have a fitted effect of over 45% in size. Put shortly: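 Cells are seeded, rested 4 hr at 37 C/5% CO2, dosed with compound (15-point series) and 50 nM CITCO, incubated a further 23 hr, and then CellTiter-Fluor reagent is added before fluorescence is read. The line is HepG2 with stable hCAR and CYP2B6-2.2kb.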

Experiment [4] concerns the target Nuclear receptor subfamily 1 group I member 3 (Homo sapiens) (UniProt Q14994). The experiment can be described thus: qHTS assay to identify small molecule antagonists of the constitutive androstane receptor (CAR) signaling pathway (AID 1224838). Further: on the % scale 0 is the no-effect control and ±100 the full control effect; nearly all actives have a fitted effect of over 40% in size. An outline of the steps: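 Luminescence from a CYP2B6-2.2kb promoter reporter in hCAR-expressing HepG2 cells reflects CAR signaling. Cells received compounds at 15 concentrations and 50 nM CITCO (final), then incubated 24 h at 37 C/5% CO2.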

Experiment [5] has the same target. The experiment can be described thus: qHTS assay to identify small molecule agonists of the constitutive androstane receptor (CAR) signaling pathway (AID 1224839). Further: nearly all actives have a fitted effect of over 15% in size. Further: potency means the concentration at half of the fitted maximal effect. On activation: on the % scale 0 is the no-effect control and ±100 the full control effect. Put shortly:
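HepG2 cells stably expressing hCAR and a CYP2B6-2.2kb luciferase reporter were treated with compounds at 15 concentrations plus 0.75 uM PK11195 (final) for 24 h at 37 C; luminescence was read after ONE-Glo addition.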

Experiment [6] in a line: qHTS assay to identify small molecule antagonists of the estrogen related receptor signaling pathway with the pleiotropic PPARgamma coactivator (PGC) from Tox21 10K library - cell viability counter screen (AID 1224840; active means well fitted cell-killing curve with a large enough effect in the repeat runs, not every such curve was filed as active; further: on the % scale 0 is the no-effect control and ±100 the full control effect; nearly all actives have a fitted effect of over 40% in size). Put shortly:
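Cell viability is measured by CellTiter-Fluor fluorescence in PGC/ERR cells that receive compounds after a 6-hour attachment period and are then incubated 17.5 hours at 37 C.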

Experiment [7] addresses Thyrotropin receptor (Homo sapiens) (UniProt P16473). The experiment can be described thus: qHTS assay to identify small molecule agonists of the thyroid stimulating hormone receptor (TSHR) signaling pathway (AID 1224843; calls by dose curve; further: on the % scale 0 is the no-effect control and ±100 the full control effect; nearly all actives have a fitted effect of over 45% in size). An outline of the steps:
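HEK293/TSHR, 800 cells/well; cpd 30 min RT; add cAMP-d2 + anti-cAMP-cryptate, 1 h RT; fluorescence read on plate reader. 15-pt titration, n=3.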

Experiment [8] is described as follows: qHTS assay to identify small molecule agonists of the hypoxia (HIF-1) signaling pathway - cell viability counter screen (AID 1224844; calls by dose curve; further: on the % scale 0 is the no-effect control and ±100 the full control effect; nearly all actives have a fitted effect of over 50% in size). Put shortly:
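Viability counter screen: HRE-bla ME-180 cells plated 5 hrs before compound addition, treated 17 hrs at 37C and 5% CO2, then CellTiter-Glo added after the FRET reporter read; luminescence after 30 min.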

Experiment [9] can be described thus: qHTS assay to identify small molecule agonists of H2AX (AID 1224845; active means well fitted activation curve with a large enough effect in the signal ratio in the repeat runs, not every such curve was filed as active; the % refers to the signal ratio; further: on the % scale 0 is the no-effect control and ±100 the full control effect). Put shortly:
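Wild-type CHO-K1 cells, plated overnight, exposed 3hr at 37C to 15 concentrations (0.76% DMSO final). Lysed, then HTRF anti-pH2AX (S139) cryptate and anti-H2AX-d2 antibodies, 24 hr room temperature; 665/620 nm emission read.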

Experiment [10] in a line: qHTS assay to identify small molecule agonists of the hypoxia (HIF-1) signaling pathway (AID 1224846; active means well fitted activation curve with a large enough effect in the signal ratio in the repeat runs, not every such curve was filed as active; the % refers to the signal ratio; further: on the % scale 0 is the no-effect control and ±100 the full control effect). Put shortly: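 Agonist mode reporter screen. ME-180 cells stably expressing bla under HRE control received test compounds in DMSO for 17 hrs (37C, 5% CO2), and beta-lactamase activity was then detected with the CCF4-AM FRET substrate.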
Experiment [11] is described as follows: qHTS assay to identify small molecule agonists of H2AX - cell viability counter screen (AID 1224847; calls by dose curve; further: top concentration of the series differs between compounds; on the % scale 0 is the no-effect control and ±100 the full control effect; nearly all actives have a fitted effect of over 30% in size). An outline of the steps: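 Wild-type CHO-K1 cells (10% FBS medium) were plated overnight at 37C, exposed to compounds at 15 concentrations for 3 hr at 37C (0.76% DMSO final), and viability was read as CellTiter-Glo luminescence after 30 min at room temperature.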

A short description of experiment [12]: qHTS RealTime-Glo MT Cell Viability Assay in HepG2 cells - 24 hour (AID 1224867). Further: on the % scale 0 is the no-effect control and ±100 the full control effect; nearly all actives have a fitted effect of over 50% in size. Put shortly: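 HepG2 cells were seeded at 600 cells/well together with NanoLuc luciferase and a cell-permeant prosubstrate, preincubated 5 h at 37 C/5% CO2, then pin-dosed with compounds in DMSO. Nonlytic luminescence from viable cells was read at each time point.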
The nature of experiment [13]: qHTS RealTime-Glo MT Cell Viability Assay in HEK293 cells - 32 hour (AID 1224868). Further: top concentration of the series differs between compounds; on the % scale 0 is the no-effect control and ±100 the full control effect; nearly all actives have a fitted effect of over 50% in size. Put shortly:
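HEK293 cells were seeded at 600 cells/well together with NanoLuc luciferase and cell-permeant prosubstrate, preincubated 5 h at 37 C/5% CO2, then given compound in DMSO by pintool. Luminescence from viable-cell prosubstrate reduction was read repeatedly over 40 h.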

A short description of experiment [14]: A CellTox Green Cytotoxicity Assay to monitor cytotoxicity in HEK293 cells - 0 hour (AID 1224869). Further: on the % scale 0 is the no-effect control and ±100 the full control effect; nearly all actives have a fitted effect of over 50% in size. Put shortly: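 Dead-cell fluorescence measured kinetically: asymmetric cyanine dye, HEK293, 600 cells/well, 5 h settle, 23 nL cpd/DMSO, 37 C, reads 0–40 h every 8 h.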
Experiment [15] can be described thus: qHTS assay to identify small molecule antagonists of the estrogen related receptor signaling pathway with the pleiotropic PPARgamma coactivator (PGC) from Tox21 10K library (AID 1224841; call rule not given here). Put shortly:
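Cells stably carrying the PGC/ERR reporter, seeded at 2,000 per well, received pin-transferred compounds 6 h post-plating. Exposure lasted 18 h at 37 C. Signal: One-Glo luminescence.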

Experiment [16] is described as follows: qHTS assay to identify small molecule agonists of the estrogen related receptor signaling pathway with the pleiotropic PPARgamma coactivator (PGC) from Tox21 10K library (AID 1224842). Further: on the % scale 0 is the no-effect control and ±100 the full control effect; nearly all actives have a fitted effect of over 15% in size. Put shortly: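 PGC/ERR reporter cell line, 2,000 cells per well, incubated 6 h at 37 C before 23 nL compound in DMSO was added. After 18 h at 37 C, One-Glo luminescence read following 30 min at room temperature.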

The nature of experiment [17]: qHTS assay to identify small molecule antagonists of the estrogen related receptor (ERR) signaling pathway from Tox21 library (AID 1224848). Put shortly:
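Compounds dissolved in DMSO are pin-transferred onto ERR reporter cells (2,000 per well) that have settled for 6 h at 37 C. Plates then incubate 18 h at 37 C before ONE-Glo luciferase reagent and a luminescence read 30 min later.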

A short description of experiment [18]: qHTS assay to identify small molecule agonists of the estrogen related receptor (ERR) signaling pathway from Tox21 library (AID 1224849; calls by dose curve; further: on the % scale 0 is the no-effect control and ±100 the full control effect; nearly all actives have a fitted effect of over 15% in size). Conditions: ERR reporter cell line, ONE-Glo luciferase, 18 h; at 92.4 µM (top of the series) unless noted. Put shortly: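 Quantitative HTS in agonist format: NTP ERR cell line, compounds transferred in DMSO after 6 h plating, 18 h incubation at 37 C, ONE-Glo luminescence endpoint.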

Experiment [19] concerns the target Luciferin 4-monooxygenase (Photinus pyralis) (UniProt P08659). The experiment can be described thus: qHTS assay to identify small molecule inhibitors of firefly luciferase (AID 1224835). Further: potency means the concentration at half of the fitted maximal effect; nearly all actives have a fitted effect of over 25% in size. Put shortly:
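Biochemical qHTS: compounds run as interplate titrations against purified firefly enzyme, with D-luciferin and ATP each at its KM concentration. Light output recorded by CCD imaging.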

Where “and” joins values, the source holds several entries; their conditions need not be identical. Identical values can stand only once. A number with no mark means an inactive call. Records with an inconclusive call do not appear. Calls of active or inactive are those of the source. Unless noted, the call rests on the fitted dose curve; in most records, active means well fitted curve in the direction sought with a large enough effect in the repeat runs; inconclusive means weak or mixed curves; inactive means no such curve, though single readings can be large; an effect the other way counts as inactive or inconclusive.

Chain of Thyrotropin receptor (Homo sapiens) (P16473 whole entry, looked up): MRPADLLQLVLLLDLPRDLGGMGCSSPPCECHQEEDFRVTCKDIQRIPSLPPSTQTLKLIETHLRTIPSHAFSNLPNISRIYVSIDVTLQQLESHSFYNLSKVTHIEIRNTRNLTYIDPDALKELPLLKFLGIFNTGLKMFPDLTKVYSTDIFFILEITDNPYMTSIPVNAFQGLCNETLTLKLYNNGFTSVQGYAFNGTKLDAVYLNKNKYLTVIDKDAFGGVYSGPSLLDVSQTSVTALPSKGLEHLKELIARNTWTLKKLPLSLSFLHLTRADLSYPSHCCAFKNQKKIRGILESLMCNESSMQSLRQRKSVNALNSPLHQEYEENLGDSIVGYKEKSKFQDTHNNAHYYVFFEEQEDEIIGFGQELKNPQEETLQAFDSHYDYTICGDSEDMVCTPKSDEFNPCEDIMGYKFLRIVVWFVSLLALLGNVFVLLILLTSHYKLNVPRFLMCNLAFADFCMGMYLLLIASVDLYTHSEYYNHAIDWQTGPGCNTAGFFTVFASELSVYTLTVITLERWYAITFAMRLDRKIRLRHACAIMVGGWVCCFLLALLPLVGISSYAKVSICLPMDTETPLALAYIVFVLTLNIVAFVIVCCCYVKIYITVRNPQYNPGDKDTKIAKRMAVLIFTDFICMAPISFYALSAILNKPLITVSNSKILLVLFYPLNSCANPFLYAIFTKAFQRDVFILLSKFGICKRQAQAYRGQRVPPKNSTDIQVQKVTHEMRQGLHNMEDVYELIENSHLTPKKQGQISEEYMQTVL
Chain of Nuclear receptor subfamily 1 group I member 3 (Homo sapiens) (Q14994 whole entry, looked up): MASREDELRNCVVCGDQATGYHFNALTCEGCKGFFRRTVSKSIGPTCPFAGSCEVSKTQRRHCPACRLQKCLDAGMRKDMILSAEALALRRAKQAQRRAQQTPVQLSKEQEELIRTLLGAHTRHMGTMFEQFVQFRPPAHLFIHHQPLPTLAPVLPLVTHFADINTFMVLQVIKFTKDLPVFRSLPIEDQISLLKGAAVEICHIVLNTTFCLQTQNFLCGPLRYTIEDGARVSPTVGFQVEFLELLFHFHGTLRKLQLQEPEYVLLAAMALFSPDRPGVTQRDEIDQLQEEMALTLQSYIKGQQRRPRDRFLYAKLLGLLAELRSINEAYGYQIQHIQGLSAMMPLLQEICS
Chain of Luciferin 4-monooxygenase (Photinus pyralis) (P08659 whole entry, looked up): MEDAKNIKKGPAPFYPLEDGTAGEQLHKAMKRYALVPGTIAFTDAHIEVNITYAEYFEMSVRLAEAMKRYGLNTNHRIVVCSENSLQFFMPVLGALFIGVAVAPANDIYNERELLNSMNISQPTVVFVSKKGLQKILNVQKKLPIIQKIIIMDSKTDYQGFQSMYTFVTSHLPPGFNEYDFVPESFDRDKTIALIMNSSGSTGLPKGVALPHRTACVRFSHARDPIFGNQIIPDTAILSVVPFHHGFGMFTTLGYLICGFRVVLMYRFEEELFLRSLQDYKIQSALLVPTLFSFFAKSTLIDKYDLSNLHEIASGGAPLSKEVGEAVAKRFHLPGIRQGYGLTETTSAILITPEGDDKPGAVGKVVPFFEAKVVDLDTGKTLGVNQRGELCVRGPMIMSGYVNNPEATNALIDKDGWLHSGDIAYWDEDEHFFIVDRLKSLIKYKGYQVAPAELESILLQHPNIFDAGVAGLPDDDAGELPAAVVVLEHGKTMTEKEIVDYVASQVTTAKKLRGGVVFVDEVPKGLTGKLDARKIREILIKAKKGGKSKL

Consider `CCCCC/C=C\CCC=O`, for which the Potency result in experiment [1], in experiment [2], in experiment [3], in [4], in [5] and in experiment [6] was “inactive” in each case. Further, the Potency entry in experiment [7], in experiment [8], in experiment [11], in [12], in experiment [13] and in experiment [14] was “inactive” throughout. The outcome in [9] and in [10] was inactive.

With `OC[C@]1(O)OC[C@@H](O)[C@H](O)[C@@H]1O`, the Potency result in experiment [1], in experiment [2], in experiment [3], in experiment [4], in experiment [5] and in [6] was “inactive” each time. In addition, the Potency result in [7], in experiment [8], in experiment [11], in experiment [12], in [13] and in [14] was “inactive” each time. The call in experiment [9] and in experiment [10] was inactive.

Turning to `CC1(C)CO[C@@H](CC(=O)O)CN1`, the Potency entry in experiment [1], in experiment [2], in experiment [4], in [5], in experiment [6] and in experiment [15] was “inactive” in each case. Besides, the Potency entry in experiment [7], in experiment [8], in [11], in experiment [17], in experiment [12] and in [13] was “inactive” in each case. Further, the Potency result in [14] is “inactive”. Also, the result in experiment [16], in experiment [9] and in experiment [10] was inactive. Further, the activity change, positive = activation in [18] is 0.501% [at 42.5 µM].

Turning to `NCCc1cnc[nH]1`, the Potency result in experiment [1], in experiment [2], in experiment [3], in experiment [4], in experiment [6] and in experiment [7] was “inactive” throughout. In addition, the Potency entry in [8], in [11], in [12], in experiment [13] and in experiment [14] was “inactive” throughout. In experiment [9], the call was inactive.

Take `CN1CCCC1`: the Potency result in experiment [1], in [2], in [4], in [5], in [6] and in [15] was “inactive” throughout. The Potency entry in experiment [7], in [8], in [11], in experiment [17], in experiment [12] and in experiment [14] was “inactive” in each case. The molecule was classed as inactive in [9] and in experiment [10]. For the same molecule, the activity change, positive = activation in experiment [18] is 4.55%.

For `CC(C)(C)c1ccc(O)c(O)c1`, the Potency is 32.8 µM (active) and 22.4 µM (active) in [19]; 63.2 µM (active) and 24.3 µM (active) in [5]. Moreover, the Potency result in experiment [2], in experiment [3], in experiment [4], in [8], in experiment [11] and in experiment [14] was “inactive” each time.

For the molecule `Cc1ccc(Cl)cc1Cl`, the Potency result in [1], in experiment [2], in experiment [4], in experiment [5], in [6] and in experiment [15] was “inactive” each time. Further, the Potency result in [7], in experiment [8], in experiment [11], in experiment [12], in [13] and in experiment [14] was “inactive” throughout. In addition, the molecule was classed as inactive in [9] and in experiment [10]. Further, the activity change, positive = activation in [18] was -0.115%.

For `C=C[Si](OC(=C)C)(OC(=C)C)OC(=C)C`, the Potency entry in experiment [1], in experiment [2], in experiment [3], in experiment [4], in [5] and in [6] was “inactive” each time. The Potency result in [15], in experiment [7], in experiment [8], in experiment [11], in [12] and in [13] was “inactive” each time. For the same molecule, the Potency entry in experiment [14] is “inactive”. Moreover, the outcome in experiment [9] and in [10] was inactive. Further, the activity change, positive = activation in [18] is -0.275%.
